Compounds without any hit were thinned out: in the full panel of roughly 79,000, 15% have a hit. A number with no mark means an inactive call. Rule as the data show it: active = growth inhibition above about 70%; inactive = the rest.

This note sets out measurements from PubChem BioAssay (NCI).

The experiment is described as follows: NCI Yeast Anticancer Drug Screen. Data for the sgs1 mgt1 strain (AID 161).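 Also: 0% = growth of cultures given vehicle only.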 The note with it: S. cerevisiae sgs1 mgt1 strain, at 50.0 µM, active compounds read high. Here is the method:
Growth inhibition of yeast strains with defined genetic alterations is measured as a screen for potential anti-cancer activity. Selected strains with alterations in DNA damage repair or cell cycle control were exposed to compounds and growth inhibition was measured relative to vehicle treated controls. The strain used in this assay is sgs1 mgt1
With `O=C(c1ccc(Cl)cc1)c1ccccc1Cl`, the growth inhibition was 41.3%.

As for `CN(C)/N=C/c1ccccc1O`, the growth inhibition is -16.9%. As for `c1ncc2[nH]cnc2n1`, the figure is -11.6%. The figure for `Cc1cc(C)cc(NCCC#N)c1` is 18.4%. Consider `Cc1cc(N)ccc1-c1ccc(N)cc1C`, for which the growth inhibition was 4.45%. Take `CC(C)OC(=O)c1cc(NC(=S)OC(C)C)ccc1Cl`: the growth inhibition is 22.9%. `O=C1OC[C@H]2[C@H](c3ccc(O)c(O)c3)c3cc(O)c(O)cc3C[C@H]12`: the growth inhibition is 23.9%.

Turning to `Cc1c(O)cnc2nn(-c3ccccc3)c(=N)n12`, the growth inhibition is 35.7%.

As to `Oc1ccc2c(c1)OCC1(O)Cc3cc(O)c(O)cc3C21` (stereo not given), the growth inhibition was 10.3%. As for `CN(C)C(=O)Oc1cccc([N+](C)(C)C)c1`, the figure is 5.95%. As for `Brc1cnc2ccccc2c1`, the figure is 26.7%. `C#CCSc1nnnn1-c1ccc(Br)c(C)c1`: the growth inhibition is 34.5%. On to `Cc1ccc(CCCC(=O)O)c(C)c1`, for which the growth inhibition was 22.1%. As for `COC(=O)c1cc(-c2ccc(Cl)c(Cl)c2)[nH]c(=O)c1C#N`, the figure is -27.9%; as for `O=C(O)COCC(=O)O`, -11.4%; as for `O=c1[nH]nc(SC2CCCCC2)c(=O)[nH]1`, -11.9%. As for `O=C1c2ccccc2C(=O)c2c1ccc(C(=O)O)c2[N+](=O)[O-]`, the figure is 32.2%; as for `COc1cc(C(N)=O)cc(OC)c1OC`, -0.35%; as for `Nc1ccc(C(=O)c2ccc(N)c(Br)c2)cc1Br`, 6.6%. As for `Nc1nc(N)c2cc(S(=O)(=O)c3cccc(C(F)(F)F)c3)ccc2n1`, the figure is 7.4%; as for `CC1SC(N)=NC1=O` (stereo not given), 0.25%. In the case of `O=C1C=C(O)C(=O)C=C1O`, the growth inhibition was 14.9%. The figure for `COc1cccc(O)c1O` is 1.2%. As for `O=C(NCO)c1ccccc1`, the figure is -1.65%; as for `OCCN1CCOCC1`, 1.4%. The figure for `Nc1ncnc2[nH]ncc12` is 37%; for `O=C1OC(c2ccc(F)cc2)CC1CN1CCOCC1` (stereo not given) it is 30.6%. Take `C=CC[N+](C)(C)C`: the growth inhibition is 5.75%.

On to `CC(=O)c1c[nH]c2ccccc12`, for which the growth inhibition is -19.6%. As for `CCN(CC)c1ccc2nc3ccc(=[N+](CC)CC)cc-3oc2c1`, the figure is -187%; as for `CC(=O)OCCC(C)CCC=C(C)C` (stereo not given), -19.9%; as for `NC(C(=O)O)c1ccc([N+](=O)[O-])cc1` (stereo not given), 8.8%.

With `COc1cc(C2c3cc4c(cc3C3OC(=O)C2C3CO)OCO4)cc(OC)c1OC` (stereo not given), the growth inhibition is -14.5%. For the molecule `O=C(Nc1ccccc1)OCCc1ccccc1`, the growth inhibition was 27.4%. For `NCC(=O)CCC(=O)O`, the growth inhibition is 0.5%. The figure for `O=[N+]([O-])c1ccc(CO)cc1` is 8.85%; for `O=c1[nH]cc(Cl)cc1O` it is -1.35%. As for `CC(=O)Cc1cc(-c2cc(CC(C)=O)[nH]n2)n[nH]1`, the figure is -24.1%; as for `CC(C)(N)COS(=O)(=O)O`, -7.95%; as for `COc1ccc(C2(O)CCCCC2)cc1`, 2.85%.
